Hits are enriched below; roughly 2% of the tested compounds scored in any of these assays.
Neddylation inh = inhibitors of cullin neddylation, primary screen, biochemical, TR-FRET, uHTS, NAE and Ubc12; inhibition, % at 25 µM; actives 0.58% (n = 360,000); NEDD8-conjugating enzyme Ubc12 (Homo sapiens) + NEDD8-activating enzyme E1 regulatory …; AID 651699, 2012; in the data active = inhibition above about 36%
A3G deaminase = APOBEC3G DNA deaminase inhibitors, primary screen, biochemical, fluorescence, single-stranded DNA substrate, uHTS | DNA dC->dU-editing enzyme APOBEC-3G (Homo sapiens), Q9HC16 | recombinant A3G, ssDNA deamination FAM/TAMRA fluorescence | inhibition, % at 20 µM | actives 0.28% (n = 330,000);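 active = inhibition of at least 40% at 20 µM, with no more than 30% in the related APOBEC3A deaminase screen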;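 note: plate controls were DMSO wells with A3G for no effect and wells lacking A3G enzyme for full effect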
NPR1 activator = GC-A stimulated cGMP production enhancers – HEK293 GC-A cells, cGMP TR-FRET, EC30 ANP, primary screen | 0% at EC30 ANP, 100% saturating ANP | activation, % at 10 µM | actives 0.14% (n = 370,000) | AID 1671463, 2021; in the data active = activation above about 40%
A3A deaminase = APOBEC3A ssDNA deaminase inhibitors, primary screen, selectivity assay for APOBEC3G inhibitor project, biochemical, FAM/TAMRA oligo cleavage fluorescence. DNA dC->dU-editing enzyme APOBEC-3A (Homo sapiens), P31941. recombinant A3A, FAM/TAMRA ssDNA deamination fluorescence. inhibition, % at 20 µM. actives 0.41% (n = 330,000). AID 493011, 2011;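 active = at least 40% inhibition at 20 µM here, with at most 30% in a related deaminase screen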;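 note: plate controls were A3A with DMSO for no effect and wells lacking A3A enzyme for full effect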
PfG6PD inh = PfG6PD enzyme inhibitors, primary screen, biochemical, fluorescence intensity, uHTS; glucose-6-phosphate dehydrogenase-6-phosphogluconolactonase (Plasmodium falciparum 3D7); PfGluPho enzyme, NADPH resazurin-diaphorase fluorescence; inhibition, % at 20 µM; actives 0.78% (n = 350,000); AID 504690, 2011;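 active = inhibition reaching at least a set limit at 20 µM in the primary screen, cut at about 59% in these data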;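 note: 0% = DMSO wells with substrate and 100% = DMSO wells lacking glucose-6-phosphate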
NPR2 activator = human GC-B receptor activators, primary screen, HEK293 GC-B cells, cGMP TR-FRET, EC30 CNP; 0% at EC30 CNP, 100% saturating CNP; activation, % at 10 µM; actives 0.11% (n = 370,000); AID 1920062, 2024;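 active = activation at 10 µM reaching about 35% in either raw or pattern-adjusted values, limit read from the data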
The depositor's hits bear a star; x = not tested or not shown.

SMILES	Neddylation inh	A3G deaminase	NPR1 activator	A3A deaminase	PfG6PD inh	NPR2 activator
COC(=O)C1=C(C)N(Cc2ccccc2C(F)(F)F)C(=NCc2ccc(OC)cc2)NC1c1ccc(F)cc1 (configuration not stated)	x	x	-16	x	x	-17
COC1=C[C@H](C(=O)NCc2ccccn2)[C@H](C)[C@@H](c2ccccc2)CC1=O	x	x	0	x	x	3
COc1ccccc1-c1cc(C(F)(F)F)nc(S(=O)(=O)CCCC(=O)NCc2ccc(F)cc2)n1	29	-4	75*	-4	12	12
O=C(Cc1ccc(-n2c(=O)c3ccccc3n(Cc3ccccc3Cl)c2=O)cc1)NCC1CCCO1 (configuration not stated)	-4	0	53*	2	14	62*
Cc1ccccc1CSc1nc2n(n1)C(c1cccs1)C1=C(CCCC1=O)N2 (configuration not stated)	39*	-4	-1	-3	17	1
COCCn1c(C)cc(C(=O)CSc2nc(C)c(C)c(C)n2)c1C	16	-1	2	-2	32	-3
CC(=O)N1CCCC(C(=O)c2ccc3c4c(cccc24)CC3)C1 (configuration not stated)	x	-5	1	1	26	1
C=CCN1C(=O)[C@H](CC(=O)NCC2CCCCC2)[C@@]2(C(=O)OCC)CCCC=C12	x	x	0	x	x	0
COC(=O)c1sc(-c2ccc(C(C)(C)C)cc2)cc1NC(=O)c1ccccc1C(=O)O	70*	1	-8	2	-32	3
O=C(CN1CCN(c2ccc(O)cc2)CC1)Nc1cc(S(=O)(=O)N2CCCCC2)ccc1Cl	-5	-1	1	-4	56	2
CN(C(=O)C1CCN(c2cncnc2)CC1)C1CCCCC1	x	x	-1	x	x	2
Cc1cccc(C)c1NC(=O)CSc1nc(-c2ccco2)cc(C(F)(F)F)n1	-13	-1	57*	2	-33	0
O=C(c1cnn2c(-c3ccccc3)cc(-c3ccccc3)nc12)N1CCN(Cc2ccccc2)CC1	x	-6	30	-3	4	35*
CCN(CC)C(=O)CSc1nc(N)c(C#N)c(-c2cccs2)c1C#N	-173	-5	7	0	-4	-6
CC(C)(C)c1ccc(-c2nnc(SCc3ccccc3)n2Cc2ccco2)cc1	x	x	0	x	x	11
S=C(Nc1ccc2nc(-c3ccccn3)c(-c3ccccn3)nc2c1)N1CCCCC1	42*	-3	x	-5	57	x
COc1cc(-c2cc(C(=O)N3CCCCCC3)c3ccccc3n2)cc(OC)c1OC	50*	-6	12	-3	-7	8
Cc1ccccc1C1C(C#N)=C2N=C(N)c3ccccc3N2C2=C1C(=O)CCC2 (configuration not stated)	-17	-8	28	-2	-5	38*
COC(=O)CCC(=O)N1C2=NC3=C(C(=O)N(Cc4ccc5c(c4)OCO5)C3=O)C3N(C)c4ccccc4[C@]23C[C@H]1CO (some centres not stated)	x	x	0	x	x	-3
CS(=O)(=O)c1ccc(-c2nn[nH]n2)cc1	5	-5	0	-6	-26	5
Cc1sc2nc3ccc(NCc4ccco4)nn3c(=O)c2c1C	39*	-1	7	7	24	0
O=C(N/N=C/c1ccc(F)cc1)c1cc(-c2ccco2)nc2ccccc12	43*	85	-17	93	15	1
COc1cc(N=C2C(=O)N3c4c(cccc42)C(C)=CC3(C)C)cc(OC)c1	4	-9	-8	-3	29	-1
O=C(OCc1ccc(F)cc1)c1ccc2c(c1)-c1ccccc1C2=O	-14	-6	0	-3	3	-4
COCC(=O)Nc1c(C(=O)Nc2ccc3c(c2)OCO3)oc2ccccc12	39	-10	-1	-6	-2	0
SMILES	Neddylation inh	A3G deaminase	NPR1 activator	A3A deaminase	PfG6PD inh	NPR2 activator
CCOc1ccc(NC(=O)CN(C)C(=O)c2cc(-c3ccc(OC)cc3)nc3ccccc23)cc1OCC	55*	-4	16	5	27	16
CCOC(=O)/C=C(\C)Sc1cc(O)c2ccccc2c1O	-32	x	3	x	108*	-4
Cc1cc(C)cc(-n2c(N)c(C(=O)Nc3c(C)n(C)n(-c4ccccc4)c3=O)c3nc4ccccc4nc32)c1	32	-8	2	-5	14	11
CC(C)Nc1nc(Cl)nc(N(C#N)CN2C(=O)c3ccccc3C2=O)n1	-11	-1	48*	14	-18	48*
CCOc1ccc(-n2c(SCC(=O)Nc3ccc4cn[nH]c4c3)nnc2-c2ccncc2)cc1	x	x	-5	x	x	-3
CC1(C)CC(=O)c2cc(OCC(=O)N3CCN(c4ccccc4F)CC3)ccc2O1	52*	-7	-2	-4	-1	-1
NC(N)=N/N=C/c1ccc2cccc(OCc3ccccc3)c2n1	45*	-1	0	5	6	-3
CCOC(=O)N1CCN(CCC(=O)c2ccc(Br)cc2)CC1	1	-2	53*	-1	29	-11
Cc1nc2n(n1)C(O)c1cc([N+](=O)[O-])ccc1S2 (configuration not stated)	x	-10	x	45*	x	x
CC(=O)Nc1ccc2c(COC(=O)[C@H](C)N3C(=O)C4CCCCC4C3=O)cc(=O)oc2c1 (some centres not stated)	x	-6	8	11	-14	3
Cc1ccc(-n2c(SCC(=O)Nc3ccccc3-c3ccccc3)nnc2-c2cccnc2)cc1	x	x	-11	x	x	-5
CN(C)CCNC(=O)c1c(NC(=O)c2ccccc2)sc2c1CCCC2	33	-5	-12	-6	29	-18
O=C(N/N=C/c1sc(N2CCOCC2)nc1-c1ccccc1)c1cccc(S(=O)(=O)N2CCOCC2)c1	37*	-4	-1	-10	12	-2
Cc1ccc(OCCOc2ccc(Cl)cc2Cl)c([N+](=O)[O-])n1	-10	-5	48*	-1	6	5

Screens as filed in PubChem.
